In PubChem BioAssay (NCI):
Compounds without any hit were thinned out: in the full panel of roughly 79,000, 15% have a hit. Values without a mark were called inactive. Active and inactive are the calls of the source. Rule as the data show it: active = growth inhibition above about 70%; inactive = the rest.

Experiments:
[1] = NCI Yeast Anticancer Drug Screen. Data for the rad50 strain (AID 155);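 also: 0% = growth of vehicle-only cultures of the same strain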; details: S. cerevisiae rad50 strain growth inhibition, hits give high values
In short: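 Compounds were tested on a yeast strain with an engineered DNA damage repair alteration; the reported value is growth inhibition normalised to vehicle treatment.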

[2] = NCI Yeast Anticancer Drug Screen. Data for the mec2-1 strain (AID 157); details: S. cerevisiae mec2-1 strain, hits give high values
In short: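 Compounds were applied to mec2-1 yeast cells. Their growth was then compared with that of vehicle-treated cultures to give growth inhibition.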

[3] = NCI Yeast Anticancer Drug Screen. Data for the sgs1 mgt1 strain (AID 161);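 also: 0% = growth of cultures given vehicle only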; details: S. cerevisiae sgs1 mgt1 strain, hits give high values
In short: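 This yeast growth screen uses a strain with defined DNA-repair lesions; compound-treated growth is compared with vehicle-treated growth.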

[4] = NCI Yeast Anticancer Drug Screen. Data for the cln2 rad14 strain (AID 165);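 also: 0% = growth equal to vehicle treated cultures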; details: S. cerevisiae cln2 rad14 strain, hits give high values
In short: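 Strain: cln2 rad14 yeast, altered in cell cycle control and DNA damage repair. Read-out: growth inhibition vs vehicle.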

[5] = NCI Yeast Anticancer Drug Screen. Data for the bub3 strain (AID 167); details: S. cerevisiae bub3 mutant strain, hits give high values
In short: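 Growth of a checkpoint-deficient yeast mutant is measured after compound exposure. Values represent inhibition relative to vehicle.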

[6] = NCI Yeast Anticancer Drug Screen. Data for the mlh1 rad18 strain (AID 175); details: S. cerevisiae mlh1 rad18 strain growth inhibition, hits give high values
In short: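 A repair-deficient yeast strain is exposed to test compound, and growth is scored relative to vehicle-treated controls.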

[7] = at 5.0 µM (retest, dose inferred, filed as 0.5)
[8] = at 50.0 µM (retest, dose inferred, filed as 5.0)

Compound	growth inhibition [1, 7]	growth inhibition [1, 8]	growth inhibition ([1]; at 50.0 µM)	growth inhibition [2, 7]	growth inhibition [2, 8]	growth inhibition ([2]; at 50.0 µM)	growth inhibition [3, 7]	growth inhibition [3, 8]	growth inhibition ([3]; at 50.0 µM)	growth inhibition [4, 7]	growth inhibition [4, 8]	growth inhibition ([4]; at 50.0 µM)	growth inhibition [5, 7]	growth inhibition [5, 8]	growth inhibition ([5]; at 50.0 µM)	growth inhibition [6, 7]	growth inhibition [6, 8]	growth inhibition ([6]; at 50.0 µM)
CCOC(=O)Nc1cc2c(c(N)n1)N=C(c1ccccc1)CN2	6%	34%	36.3%	-25%	35%	-3.7%	-13%	89% (active)	37.2%	11%	33%	17.9%	22%	80% (active)	47.1%	10%	52%	18.1%
Fc1ccc(CSC(=S)Nc2cccc(C(F)(F)F)c2)cc1	10%	99% (active)	99.6% (active)	9%	100% (active)	99.8% (active)	12%	100% (active)	99.7% (active)	3%	99% (active)	99.5% (active)	-2%	100% (active)	99.7% (active)	7%	99% (active)	99.5% (active)
C=CCCCN1C(=O)C2C3c4ccccc4C(C=O)(c4ccccc43)C2C1=O (configuration not stated)	29%	25%	32.1%	8%	20%	30.7%	0%	23%	27.9%	16%	12%	29.6%	26%	17%	4.65%	27%	35%	3.25%
CCCCCCCCCCOC(=O)c1cc[n+](C)cc1	-4%	-5%	13.8%	7%	6%	9.5%	-5%	0%	-1.75%	-3%	-4%	46.1%	-5%	-6%	-0.65%	-2%	-1%	-18.9%
CC(=O)Oc1ccccc1C(=O)/C=C/c1ccccc1	3%	82% (active)	-11.2%	7%	89% (active)	17.4%	4%	93% (active)	11.6%	0%	40%	-17.3%	-1%	90% (active)	61%	-1%	98% (active)	9.75%
CCCCCc1cc(Cl)cc(Cl)c1O	-5%	45%	60.1%	-23%	0%	10.1%	-5%	26%	67.5%	0%	-6%	-13.2%	-22%	-22%	9.05%	-3%	18%	62.1%
CCCCCCCCCCCCCCCCCCOC(=O)C(N)CCCCN (configuration not stated)	2%	98% (active)	98.3% (active)	-3%	97% (active)	98.8% (active)	3%	97% (active)	50.5%	-7%	87% (active)	96.7% (active)	-7%	96% (active)	98.2% (active)	-5%	96% (active)	98.3% (active)
COc1cc(C)c2sc3ccccc3c(=O)c2c1NCCCN(C)C	1%	51%	72.3% (active)	-4%	-6%	37%	-2%	58%	70.3% (active)	-4%	51%	14.6%	0%	53%	27.1%	-3%	54%	95.3% (active)
COc1ccc(CSC(=S)Nc2ccccc2C(F)(F)F)cc1	8%	93% (active)	98.3% (active)	6%	97% (active)	99.2% (active)	1%	99% (active)	99.2% (active)	-1%	94% (active)	98.6% (active)	-3%	96% (active)	99% (active)	4%	95% (active)	99% (active)
